Measurements reported in PubChem BioAssay (NCATS).
Results filed as inconclusive are left out. Calls of active or inactive are those of the source. Unless noted, the call rests on the fitted dose curve; in most records, active means well fitted curve in either direction with a large enough effect (not every such curve was filed as active); inconclusive means small, poorly fitted or top-dose-only effect, or another doubt; inactive means flat fitted curve, though single readings scatter.

Tests used:
[1] = target: Lysosomal acid glucosylceramidase (Homo sapiens) (UniProt P04062); experiment: Glucocerebrosidase-p2 (AID 348; in the data active means potency below about 10 µM; further: potency means the concentration at half of the fitted maximal effect); details: purified GBA, blue fluorogenic substrate, 40 min
How it was run: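 Normal human glucocerebrosidase (0.2 nM) with blue fluorogenic substrate (80 uM final) in citrate/phosphate pH 5.9 with 10mM sodium taurocholate, 0.01% tween-20; 40 min RT, NaOH/glycine stop; fluorescence Ex 365/Em 440; AC50 from a titration from 0.6 nM upwards.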

[2] = AP1 Signaling Pathway (AID 357); details: ME-180 AP-1-bla reporter, EGF-induced, beta-lactamase ratio, 5 h; at 7.69 µM (top of the series) unless noted; further: on the % scale 0 is the no-effect control and ±100 the full control effect
How it was run: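 Cells are seeded overnight, exposed to compound titrations and an EC50 level of EGF for 5 hours at 37 °C, then loaded with CCF4 dye for 2.5 hours. Beta-lactamase activity under the AP-1 element is read as a blue/green ratio.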

[3] = NFAT Signaling Pathway (AID 444); details: Jurkat NFAT-bla M1, carbachol, beta-lactamase ratio, 5 h; at 7.69 µM (top of the series) unless noted;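 further: carbachol stimulus at about its EC50 of 1 µM final; on the % scale 0 is the no-effect control and ±100 the full control effect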
How it was run: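 Jurkat cells with NFAT-driven β-lactamase reporter and co-expressed M1 receptor, stimulated with carbachol (final 1 uM, ~EC50), compound titration, 5 h at 37 °C. CCF4 loaded 1 h at RT; 460/530 nm ratio gave %activity and AC50.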

[4] = Stat Signaling Pathway (AID 446); details: ME-180 SIE beta-lactamase reporter, IL-6 stimulated, 5 h; at 7.69 µM (top of the series) unless noted;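 further: ME-180 cervical cancer cells given 40 pM IL-6 alongside compound; SIE-controlled beta-lactamase reporter measured as 460/530 nm FRET emission ratio; on the % scale 0 is the no-effect control and ±100 the full control effect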
How it was run: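 Emission at 460 and 530 nm (excitation 405 nm) reports SIE-controlled beta-lactamase in ME-180 cells. Cells received compound with 40 pM IL-6 for 5 hrs at 37 C; data scaled between 300 pM IL-6 and 125 nM JAK-inhibitor controls.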

[5] = target: Glucocorticoid receptor (Homo sapiens) (UniProt P04150); experiment: GR-GFP Redistribution (AID 450;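 active means compounds whose dose series gives a full or clear partial fitted curve of increased nuclear translocation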; further: potency means the concentration at half of the fitted maximal effect); details: U2OS GR-GFP nuclear translocation, laser cytometry, 2 h
[6] = target: Glucocorticoid receptor (Homo sapiens) (UniProt P04150); experiment: GR-EFC Redistribution (AID 451; calls by dose curve; further: potency means the concentration at half of the fitted maximal effect); details: CHO-K1 GR-EFC translocation, beta-gal luminescence, 2 h
How it was run: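 CHO-K1 cells expressing nuclear EA and GR-ED fragments of b-gal; compounds titrated up to 46 uM final, 2 h at 37 C. GR nuclear translocation read as complemented b-gal luminescence after 1 h RT detection.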

[7] = target: Mitogen-activated protein kinase 10 (Mus musculus) (UniProt Q61831); experiment: JNK3 AlphaScreen Assay (AID 530); details: JNK3 lysate, c-Jun phosphorylation; series mostly up to 57.1 µM;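 further: kinase came from lysate of stimulated human HepG2 cells; signal reports phosphorylation of biotinylated GST-cJun 1-79 at Ser73 with 10 µM ATP; on the % scale 0 is the no-effect control and ±100 the full control effect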
How it was run: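 HepG2 lysate (IL-1b/TNFa pre-activated) + biotin-GST-cJun 1-79 + anti-pSer73 cJun; cpd titration, 15 min RT; ATP 10 uM start; Tris pH 7.6, MgCl2, DTT, vanadate; beads in EDTA buffer; AlphaScreen.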

[8] = target: 3',5'-cyclic-AMP phosphodiesterase 4B (Homo sapiens) (UniProt Q07343); experiment: qHTS Assay for Inhibitors of PDE-IV (AID 607; active means well fitted activation curve with a large enough effect in the main read-out, with a control signal flat, not every such curve was filed as active; further: % of control where 0% means no effect); details: HEK293 ACTOne CNG channel cells, membrane potential fluorescence; series mostly up to 22.9 µM
How it was run: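 The readout is membrane depolarisation from a cAMP-sensing CNG channel, detected with a potential dye at ex 535/em 590. Cells were HEK293-derived (endogenous PDE-IV) at 1000 cells/well, titrated up to 22.9 uM final.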

[9] = target: Cytochrome P450 2C9 (Homo sapiens) (UniProt P11712); experiment: qHTS Assay for Inhibitors and Substrates of Cytochrome P450 2C9 (AID 883; active means well fitted curve in the direction sought with a large enough effect; an effect the other way counts as inactive or inconclusive; further: potency means the concentration at half of the fitted maximal effect; nearly all actives have a fitted effect of over 60% in size); details: recombinant CYP2C9, luciferin-H luminescence, 60 min; series mostly up to 57.1 µM
How it was run: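 10nM CYP2C9 + 100uM Luciferin-H (=KM), 25mM KPO4; cpd 10 min 37C; NADPH regen, 60 min 37C; stop/detect with P450 Glo-Buffer 20 min; luminescence. Norm. to 57uM sulphaphenazole as full inhibition.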

[10] = target: Cytochrome P450 2D6 (Homo sapiens) (UniProt P10635); experiment: qHTS Assay for Inhibitors and Substrates of Cytochrome P450 2D6 (AID 891; active means well fitted curve in the direction sought with a large enough effect; an effect the other way counts as inactive or inconclusive; further: nearly all actives have a fitted effect of over 60% in size; further: potency means the concentration at half of the fitted maximal effect); details: recombinant CYP2D6, luciferin-ME EGE luminescence; series mostly up to 11.4 µM
How it was run: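 Luminescent read-out of luciferin formed by 5 nM human CYP2D6 demethylating 30 uM Luciferin-ME EGE (Km level) over 60 min at room temperature after NADPH regeneration addition. Data normalized to full inhibition by 1.43 uM quinidine.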

[11] = qHTS Assay for Identification of Small Molecule Agonists for Hypoxia Response Element Signaling Pathway (AID 914; active means well fitted activation curve with a large enough effect in the signal ratio, with a control signal flat, not every such curve was filed as active; the % refers to the signal ratio; further: % of control where 0% means no effect); details: ME-180 (cervical carcinoma) HRE-bla reporter, beta-lactamase ratio, CoCl2, 17 h; active compounds read high
How it was run: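 Compounds in a titration series were added to ME-180 reporter cells alongside an EC50 level of CoCl2. After 17 hours, beta-lactamase activity was read as the 460nm/530nm emission ratio of CCF4, giving AC50 values.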

[12] = target: Cytochrome P450 3A4 (Homo sapiens) (UniProt P08684); experiment: qHTS Assay for Activators of Cytochrome P450 3A4 (AID 885; active means well fitted curve in the direction sought with a large enough effect; an effect the other way counts as inactive or inconclusive; further: nearly all actives have a fitted effect of over 65% in size); details: recombinant CYP3A4, Luciferin-PPXE luminescence, 60 min; series mostly up to 57.1 µM
How it was run: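 Activators are scored by enhanced luminescence from CYP3A4 conversion of luciferin-PPXE (25uM, equal to KM) to luciferin, after 60 min at RT with an NADPH-regenerating system.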

[13] = target: Cytochrome P450 2C19 (Homo sapiens) (UniProt P33261); experiment: qHTS Assay for Inhibitors and Substrates of Cytochrome P450 2C19 (AID 899; active means well fitted curve in the direction sought with a large enough effect; an effect the other way counts as inactive or inconclusive; further: on the % scale 0 is the no-effect control and ±100 the full control effect; nearly all actives have a fitted effect of over 60% in size); details: recombinant CYP2C19, luciferin-H EGE luminescence; series mostly up to 11.4 µM
How it was run: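 Luminescent read-out of luciferin formed from Luciferin-H EGE (10uM, equal to KM). Enzyme 5nM in 50mM KPO4; compound added, 10 min at 37C, then NADPH regenerating system for 60 min at 37C. Full inhibition defined by 57uM ketoconazole.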

Chain of Glucocorticoid receptor (Homo sapiens) (P04150 whole entry, looked up, the tested form may be a part): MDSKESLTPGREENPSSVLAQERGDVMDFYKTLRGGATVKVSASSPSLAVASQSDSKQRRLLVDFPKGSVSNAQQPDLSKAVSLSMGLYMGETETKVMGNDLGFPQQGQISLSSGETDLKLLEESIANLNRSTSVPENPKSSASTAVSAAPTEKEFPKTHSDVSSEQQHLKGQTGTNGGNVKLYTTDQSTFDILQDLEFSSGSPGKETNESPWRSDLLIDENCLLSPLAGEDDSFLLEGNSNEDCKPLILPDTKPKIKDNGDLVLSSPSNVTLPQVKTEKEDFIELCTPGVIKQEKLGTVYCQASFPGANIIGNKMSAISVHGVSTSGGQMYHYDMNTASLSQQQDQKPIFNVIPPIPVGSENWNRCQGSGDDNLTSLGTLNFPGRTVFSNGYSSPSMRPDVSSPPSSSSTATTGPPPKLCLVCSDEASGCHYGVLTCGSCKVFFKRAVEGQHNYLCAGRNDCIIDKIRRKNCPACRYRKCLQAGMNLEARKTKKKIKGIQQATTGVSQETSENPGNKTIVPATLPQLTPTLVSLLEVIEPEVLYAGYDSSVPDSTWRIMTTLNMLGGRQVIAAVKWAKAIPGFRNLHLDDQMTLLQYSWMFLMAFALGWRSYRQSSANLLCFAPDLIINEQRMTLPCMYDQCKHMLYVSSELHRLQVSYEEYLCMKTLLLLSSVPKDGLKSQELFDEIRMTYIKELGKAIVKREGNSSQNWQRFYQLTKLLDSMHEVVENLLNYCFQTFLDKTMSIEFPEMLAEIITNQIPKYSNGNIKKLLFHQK
Chain of Cytochrome P450 2D6 (Homo sapiens) (P10635 whole entry, looked up): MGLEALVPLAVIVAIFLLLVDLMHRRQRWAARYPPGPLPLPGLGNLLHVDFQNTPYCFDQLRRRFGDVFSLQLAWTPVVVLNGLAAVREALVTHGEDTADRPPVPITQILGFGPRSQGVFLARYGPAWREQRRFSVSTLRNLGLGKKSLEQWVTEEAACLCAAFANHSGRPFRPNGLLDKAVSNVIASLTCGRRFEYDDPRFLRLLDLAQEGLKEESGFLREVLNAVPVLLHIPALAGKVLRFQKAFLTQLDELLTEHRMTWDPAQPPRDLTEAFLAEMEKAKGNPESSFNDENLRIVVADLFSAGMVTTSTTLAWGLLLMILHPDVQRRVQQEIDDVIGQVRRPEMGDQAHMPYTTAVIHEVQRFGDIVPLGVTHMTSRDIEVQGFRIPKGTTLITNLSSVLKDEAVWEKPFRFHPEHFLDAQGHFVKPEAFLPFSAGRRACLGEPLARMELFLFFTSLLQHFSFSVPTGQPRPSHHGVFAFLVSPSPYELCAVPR
Chain of Lysosomal acid glucosylceramidase (Homo sapiens) (P04062 whole entry, looked up): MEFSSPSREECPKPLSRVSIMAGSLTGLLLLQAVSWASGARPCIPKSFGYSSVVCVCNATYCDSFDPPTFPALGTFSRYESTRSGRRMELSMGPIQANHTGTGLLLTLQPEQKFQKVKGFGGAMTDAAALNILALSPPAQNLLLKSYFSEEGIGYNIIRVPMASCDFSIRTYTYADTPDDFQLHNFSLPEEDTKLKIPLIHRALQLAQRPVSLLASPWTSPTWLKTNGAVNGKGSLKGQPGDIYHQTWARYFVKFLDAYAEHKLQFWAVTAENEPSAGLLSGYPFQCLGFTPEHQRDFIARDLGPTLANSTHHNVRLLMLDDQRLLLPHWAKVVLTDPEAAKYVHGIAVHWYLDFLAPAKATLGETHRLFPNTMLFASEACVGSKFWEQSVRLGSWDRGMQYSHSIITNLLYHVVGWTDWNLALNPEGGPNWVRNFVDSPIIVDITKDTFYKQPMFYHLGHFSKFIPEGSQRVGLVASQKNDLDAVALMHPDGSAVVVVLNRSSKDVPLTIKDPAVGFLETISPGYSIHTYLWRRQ
Chain of 3',5'-cyclic-AMP phosphodiesterase 4B (Homo sapiens) (Q07343 whole entry, looked up): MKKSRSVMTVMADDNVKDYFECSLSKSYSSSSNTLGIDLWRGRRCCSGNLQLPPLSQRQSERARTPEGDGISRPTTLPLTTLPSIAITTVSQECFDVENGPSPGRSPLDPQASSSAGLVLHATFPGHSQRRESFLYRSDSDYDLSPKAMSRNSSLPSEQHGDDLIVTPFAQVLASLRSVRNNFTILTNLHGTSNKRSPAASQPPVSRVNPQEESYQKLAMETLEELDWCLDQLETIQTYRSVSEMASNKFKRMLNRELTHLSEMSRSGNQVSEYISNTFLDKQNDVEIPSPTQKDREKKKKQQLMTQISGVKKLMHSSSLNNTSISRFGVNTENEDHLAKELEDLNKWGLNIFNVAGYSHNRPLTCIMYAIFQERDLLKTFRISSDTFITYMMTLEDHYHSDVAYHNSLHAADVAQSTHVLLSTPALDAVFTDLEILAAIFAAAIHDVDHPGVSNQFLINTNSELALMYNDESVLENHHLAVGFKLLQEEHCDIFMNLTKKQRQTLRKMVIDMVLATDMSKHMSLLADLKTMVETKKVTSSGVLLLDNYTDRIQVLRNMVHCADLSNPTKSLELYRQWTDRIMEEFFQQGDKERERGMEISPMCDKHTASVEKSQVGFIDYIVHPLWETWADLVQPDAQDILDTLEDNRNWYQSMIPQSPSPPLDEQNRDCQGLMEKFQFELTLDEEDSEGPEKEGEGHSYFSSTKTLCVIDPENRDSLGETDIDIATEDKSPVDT
Chain of Cytochrome P450 3A4 (Homo sapiens) (P08684 whole entry, looked up): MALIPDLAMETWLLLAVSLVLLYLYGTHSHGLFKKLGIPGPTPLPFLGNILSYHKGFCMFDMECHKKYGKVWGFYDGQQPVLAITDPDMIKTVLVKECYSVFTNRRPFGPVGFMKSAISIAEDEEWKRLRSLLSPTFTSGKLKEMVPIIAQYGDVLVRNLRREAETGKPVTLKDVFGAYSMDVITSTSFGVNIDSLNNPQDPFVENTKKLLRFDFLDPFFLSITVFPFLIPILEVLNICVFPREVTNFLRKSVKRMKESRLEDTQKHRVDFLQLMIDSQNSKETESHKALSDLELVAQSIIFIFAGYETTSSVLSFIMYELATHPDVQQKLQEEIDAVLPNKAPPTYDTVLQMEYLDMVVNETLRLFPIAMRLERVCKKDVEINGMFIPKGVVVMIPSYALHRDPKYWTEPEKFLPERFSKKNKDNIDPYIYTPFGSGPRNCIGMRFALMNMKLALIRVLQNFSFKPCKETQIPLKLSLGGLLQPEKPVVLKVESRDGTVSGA
Chain of Cytochrome P450 2C9 (Homo sapiens) (P11712 whole entry, looked up): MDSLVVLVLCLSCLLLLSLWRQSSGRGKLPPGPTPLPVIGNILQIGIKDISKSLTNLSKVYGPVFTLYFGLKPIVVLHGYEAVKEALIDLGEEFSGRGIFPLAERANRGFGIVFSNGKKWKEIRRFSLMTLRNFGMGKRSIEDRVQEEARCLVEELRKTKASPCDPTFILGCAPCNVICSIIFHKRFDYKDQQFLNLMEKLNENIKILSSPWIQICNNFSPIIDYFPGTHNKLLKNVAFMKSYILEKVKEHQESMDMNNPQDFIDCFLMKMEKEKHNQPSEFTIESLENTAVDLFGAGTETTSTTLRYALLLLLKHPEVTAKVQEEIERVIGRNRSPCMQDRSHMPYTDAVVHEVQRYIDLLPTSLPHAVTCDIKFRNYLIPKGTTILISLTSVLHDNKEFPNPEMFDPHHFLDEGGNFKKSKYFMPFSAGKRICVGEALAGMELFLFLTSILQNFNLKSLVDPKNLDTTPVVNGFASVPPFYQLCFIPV
Chain of Cytochrome P450 2C19 (Homo sapiens) (P33261 whole entry, looked up): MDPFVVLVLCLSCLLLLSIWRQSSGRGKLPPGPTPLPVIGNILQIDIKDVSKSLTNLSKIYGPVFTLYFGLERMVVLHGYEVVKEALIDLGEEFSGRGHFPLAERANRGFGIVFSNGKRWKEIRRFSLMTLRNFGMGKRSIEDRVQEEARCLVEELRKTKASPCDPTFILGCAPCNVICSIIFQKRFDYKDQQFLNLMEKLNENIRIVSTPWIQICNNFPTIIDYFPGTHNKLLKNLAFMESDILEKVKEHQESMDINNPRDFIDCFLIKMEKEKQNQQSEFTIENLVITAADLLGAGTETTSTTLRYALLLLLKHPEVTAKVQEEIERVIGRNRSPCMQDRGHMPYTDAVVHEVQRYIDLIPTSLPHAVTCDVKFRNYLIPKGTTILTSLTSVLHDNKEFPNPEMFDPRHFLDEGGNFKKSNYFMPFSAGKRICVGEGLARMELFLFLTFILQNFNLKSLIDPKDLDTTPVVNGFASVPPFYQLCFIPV

CC1=NN(c2ccccc2)C(=O)[C@@H]1N=Nc1ccc([As](=O)(O)O)c(O)c1
active: Potency [9] 3.16 µM
inactive: Potency [1] > 11.4 µM | activity change, negative = inhibition [2] 6.32% | activity change, negative = inhibition [3] 12.3% | activity, negative = inhibition [4] -13.3% | Potency [5] > 46 µM | Potency [6] > 9.22 µM | activity change, negative = inhibition [7] -2.32% [at 11.4 µM] | outcome [8] | Potency [10]

CC(=O)OC1=CC2=CC[C@H]3[C@H]4CCC(=O)[C@@]4(C)CC(=O)[C@]3(S)[C@]2(C)CC1
inactive: Potency [1] > 11.4 µM | activity change, negative = inhibition [2] -0.915% | activity change, negative = inhibition [3] 2.48% | activity, negative = inhibition [4] -7.63% | Potency [5] > 46 µM | Potency [6] > 9.22 µM | activity change, negative = inhibition [7] -3.16% [at 11.4 µM] | outcome [8] | activation [11] -4.78%

COC(=O)[C@@H]1c2cc3c(c(O)c2[C@@H](O)C[C@]1(C)O)C(=O)c1c(O)cc2c(c1C3=O)O[C@H]1O[C@@]2(C)[C@@H](O)[C@H](N(C)C)[C@H]1O
inactive: Potency [1] > 11.4 µM | activity change, negative = inhibition [2] -3.96% | activity change, negative = inhibition [3] 6.8% | Potency [5] > 46 µM | Potency [6] > 9.22 µM | activity change, negative = inhibition [7] -5.17% [at 11.4 µM] | outcome [8]

NC(N)=NCCN=C(N)N
inactive: Potency [1] > 11.4 µM | activity change, negative = inhibition [2] 1.56% | activity change, negative = inhibition [3] -0.323% | Potency [5] > 46 µM | Potency [6] > 9.22 µM | activity change, negative = inhibition [7] 1.78% [at 11.4 µM] | outcome [8]

C=C(C)c1ccccc1 (tested in a mixture with another compound)
inactive: Potency [1] > 11.4 µM | activity change, negative = inhibition [2] -1.01% | activity change, negative = inhibition [3] -21.5% | activity, negative = inhibition [4] -6.96% | activity change, negative = inhibition [7] -9.26% [at 11.4 µM] | outcome [8]

CCSCC[C@H](N)C(=O)O
inactive: Potency [1] > 11.4 µM | activity change, negative = inhibition [2] 4.84% | activity change, negative = inhibition [3] 3.15% | activity, negative = inhibition [4] -0.0113% | Potency [5] > 46 µM | Potency [6] > 9.22 µM | outcome [8]

c1cc(CCN2CCCCC2)ccn1
inactive: Potency [1] > 11.4 µM | activity change, negative = inhibition [2] 1.53% | activity change, negative = inhibition [3] 7.13% | Potency [5] > 46 µM | Potency [6] > 9.22 µM | activity change, negative = inhibition [7] 1.02% [at 11.4 µM] | outcome [8] | activity change, positive = activation [12] -36% [at 11.4 µM]

COc1ccc(C[C@@H](N)c2ccc(OC)cc2)cc1
active: Potency [10] 0.631 µM
inactive: Potency [1] > 11.4 µM | activity change, negative = inhibition [2] -1.85% | activity change, negative = inhibition [3] 3.98% | activity, negative = inhibition [4] -0.344% | Potency [5] > 46 µM | activity change, negative = inhibition [7] 3.37% [at 11.4 µM] | outcome [8]

CO[C@@H]([CH2][Hg])CN1C(=O)c2ccccc2S1(=O)=O.Cn1c(=O)c2nc[nH]c2n(C)c1=O
inactive: activity change, negative = inhibition [2] 12.7% | activity change, negative = inhibition [3] -3.51% | activity, negative = inhibition [4] 6.13% | activity change, negative = inhibition [7] -0.0716% [at 11.4 µM] | outcome [8] | Potency [10]
active: Potency [1] 1.86 µM

CCN=C=NCCCN(C)C
inactive: Potency [1] > 11.4 µM | activity change, negative = inhibition [2] 5.33% | activity change, negative = inhibition [3] 4.76% | activity, negative = inhibition [4] 2.84% | Potency [5] > 46 µM | Potency [6] > 9.22 µM | outcome [8] | Potency [10]

O=C(Nc1ccc([As](=O)(O)O)cc1)Nc1cccc(Cl)c1Cl
inactive: Potency [1] > 11.4 µM | activity change, negative = inhibition [2] -0.577% | activity change, negative = inhibition [3] 6.56% | Potency [5] > 46 µM | Potency [6] > 9.22 µM | activity change, negative = inhibition [7] 0.483% [at 11.4 µM] | outcome [8]

CC(C)CNCCc1ccccn1
inactive: Potency [1] > 11.4 µM | activity change, negative = inhibition [2] 11.4% | activity change, negative = inhibition [3] 10.3% | activity, negative = inhibition [4] 0.662% | Potency [5] > 46 µM | Potency [6] > 9.22 µM | activity change, negative = inhibition [7] 2.37% [at 11.4 µM] | outcome [8] | Potency [13] | activation [11] 5.07%

NNc1nncn1N
inactive: Potency [1] > 11.4 µM | activity change, negative = inhibition [2] 17.5% | activity change, negative = inhibition [3] 5.16% | activity, negative = inhibition [4] 18.4% | Potency [5] > 46 µM | Potency [6] > 9.22 µM | outcome [8]

CO[C@H]1[C@H](O)[C@H](O[C@@H]2[C@H](Oc3cccc4c(O)c5c(=O)oc6ccc(C)c7c(=O)oc(c34)c5c67)O[C@@H](C)[C@H](O)[C@H]2O)O[C@@H](C)[C@@H]1O
inactive: Potency [1] > 11.4 µM | activity change, negative = inhibition [2] 1.4% | activity change, negative = inhibition [3] 10.4% | activity, negative = inhibition [4] 7.37% | Potency [5] > 46 µM | activity change, negative = inhibition [7] 1.22% [at 11.4 µM] | outcome [8]

O=C(O)C[C@H]1OCC=C2CN3CC[C@@]45C6=CC(=O)C(=O)C([N+](=O)[O-])=C6N[C@H]4[C@H]1[C@H]2C[C@@H]35
inactive: Potency [1] > 11.4 µM | activity change, negative = inhibition [2] 4.93% | activity change, negative = inhibition [3] 2.25% | Potency [5] > 46 µM | Potency [6] > 9.22 µM | activity change, negative = inhibition [7] -0.499% [at 11.4 µM] | outcome [8]
